From PubChem BioAssay (EPA / NIEHS) come the findings set out here.

Structures are written as SMILES. Results filed as inconclusive are left out. Active and inactive are the calls of the source. Rule for the calls: active = hit-call score of the fitted dose curve at least 0.9, where 1 is the maximum; inconclusive = response in the unintended direction; inactive = score below 0.9.

Chain of Metabotropic glutamate receptor 1 (Rattus norvegicus) (P23385 whole entry, looked up): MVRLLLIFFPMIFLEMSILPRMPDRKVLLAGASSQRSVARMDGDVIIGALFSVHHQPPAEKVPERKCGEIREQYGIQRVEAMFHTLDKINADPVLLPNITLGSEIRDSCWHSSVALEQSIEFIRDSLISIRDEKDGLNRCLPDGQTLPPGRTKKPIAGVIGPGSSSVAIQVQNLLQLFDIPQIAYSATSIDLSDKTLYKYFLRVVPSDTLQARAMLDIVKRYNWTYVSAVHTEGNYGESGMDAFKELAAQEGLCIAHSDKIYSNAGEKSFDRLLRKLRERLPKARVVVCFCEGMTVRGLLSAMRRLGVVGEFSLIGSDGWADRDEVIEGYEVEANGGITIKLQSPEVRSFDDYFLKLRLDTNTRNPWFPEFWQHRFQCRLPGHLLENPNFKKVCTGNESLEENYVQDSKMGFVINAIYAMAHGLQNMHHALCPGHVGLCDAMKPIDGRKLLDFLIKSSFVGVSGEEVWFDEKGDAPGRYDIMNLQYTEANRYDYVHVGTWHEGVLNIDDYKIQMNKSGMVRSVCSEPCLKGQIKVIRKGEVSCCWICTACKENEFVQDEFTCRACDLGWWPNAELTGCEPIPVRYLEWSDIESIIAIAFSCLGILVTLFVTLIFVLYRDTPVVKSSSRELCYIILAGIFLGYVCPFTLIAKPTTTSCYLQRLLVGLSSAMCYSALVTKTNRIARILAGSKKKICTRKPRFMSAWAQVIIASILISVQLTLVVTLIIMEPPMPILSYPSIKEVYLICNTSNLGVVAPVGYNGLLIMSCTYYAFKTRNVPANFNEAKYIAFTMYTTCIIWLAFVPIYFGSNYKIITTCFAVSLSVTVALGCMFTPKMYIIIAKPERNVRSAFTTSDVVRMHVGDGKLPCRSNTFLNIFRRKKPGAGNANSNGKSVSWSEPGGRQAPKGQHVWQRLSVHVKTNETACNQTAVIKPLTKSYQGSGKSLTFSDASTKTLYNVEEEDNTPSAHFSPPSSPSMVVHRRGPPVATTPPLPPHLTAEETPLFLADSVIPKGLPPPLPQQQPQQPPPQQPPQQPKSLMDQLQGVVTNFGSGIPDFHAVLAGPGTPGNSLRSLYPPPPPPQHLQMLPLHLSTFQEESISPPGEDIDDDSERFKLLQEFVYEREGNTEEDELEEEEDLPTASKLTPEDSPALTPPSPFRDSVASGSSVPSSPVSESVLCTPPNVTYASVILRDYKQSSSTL
Chain of Adra2b (gene 24174) (P19328 whole entry, looked up): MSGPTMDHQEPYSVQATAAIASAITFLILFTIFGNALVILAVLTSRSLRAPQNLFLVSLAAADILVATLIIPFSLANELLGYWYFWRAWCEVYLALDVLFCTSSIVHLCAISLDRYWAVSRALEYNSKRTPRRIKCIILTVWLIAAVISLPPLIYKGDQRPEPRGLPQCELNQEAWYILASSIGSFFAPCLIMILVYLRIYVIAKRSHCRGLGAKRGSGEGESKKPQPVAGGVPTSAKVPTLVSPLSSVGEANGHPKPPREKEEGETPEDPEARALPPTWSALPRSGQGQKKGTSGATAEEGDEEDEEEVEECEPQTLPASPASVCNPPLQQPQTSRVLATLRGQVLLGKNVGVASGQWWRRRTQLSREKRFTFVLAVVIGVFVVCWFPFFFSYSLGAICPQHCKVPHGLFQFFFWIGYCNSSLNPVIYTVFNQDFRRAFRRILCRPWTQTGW

The target in the first experiment is Metabotropic glutamate receptor 1 (Rattus norvegicus) (UniProt P23385). Nature of the experiment: NVS_GPCR_rmMGluR1: NovaScreen (NVS) G Protein-Coupled Receptor Assay for rat Glutamate Metabotropic Receptor 1 (MGluR1) (AID 2283305). The procedure:
NVS_GPCR_rmMGluR1 is a biochemical, single-readout assay that uses extracted gene-proteins from Rat cerebellum in a tissue-based cell-free assay. Measurements were taken 1 hour after chemical dosing in a 96-well plate.NVS_GPCR_rmMGluR1 is one of one assay component(s) measured or calculated from the NVS_GPCR_rmMGluR1 assay. It is designed to make measurements of radioligand binding, a form of binding reporter, as detected with scintillation counting signals by Filter-based radiodetection technology.Data from the assay component NVS_GPCR_rmMGluR1 was analyzed into 1 assay endpoint. This assay endpoint, NVS_GPCR_rmMGluR1, was analyzed in the positive analysis fitting direction relative to DMSO as the negative control and baseline of activity. Using a type of binding reporter, loss-of-signal activity can be used to understand changes in the binding as they relate to the gene Grm1. Furthermore, this assay endpoint can be referred to as a primary readout, because the performed assay has only produced 1 assay endpoint. To generalize the intended target to other relatable targets, this assay endpoint is annotated to the gpcr intended target family, where the subfamily is metabotropic glutamate receptor.
Binding assays used specific radioligands (tritiated, iodinated) with non-radioactive competitive displacement ligands in agonist or antagonist protocols (as indicated) and various reference compounds and inhibitors to titrate specific binding to receptors and transporters. Most enzyme assays (CYPs, kinases, phosphatases, proteases, HDACs) used recombinant protein and specific substrates (fluorescence mostly, some colorimetric and radioactive) and inhibitors, followed by a biochemical separation of substrate and product. All assays for the biochemical HTS were initially run in duplicate at a single concentration (10 uM for CYP450 assays and 25 uM for all others). Assay-chemical combinations meeting a pre-defined threshold (e.g., 30% inhibition and other criteria defined below) were then run in singleton concentration-response format with maximum concentration of 20 uM for CYPs and 50 uM for all others. Each assay was run with positive and negative controls, and concurrent controls on every plate. The follow-up (secondary) screen tested active chemical-pairs in concentration series, as well as a few additional assays not tested in the primary screen, some selected negative inactives, and several cases re-run in the concentration series for confirmatory purposes.
Turning to `CCC[CH2][Sn]([Cl])([CH2]CCC)[CH2]CCC`, the half-maximal activity concentration (AC50) is 2.5 µM (active).

In the case of `[Cl-].[Cl-].[Hg+2]`, the AC50 is 14 µM (active).

In the case of `CCCCCCCCn1sccc1=O`, the half-maximal activity concentration (AC50) is 21.2 µM (active).

`O=[N+]([O-])C(Br)(CO)CO`: the AC50 is 40.5 µM (active).

A further experiment deals with Adra2b (gene 24174) (UniProt P19328). The experiment in a line: NVS_GPCR_rmAdra2B: NovaScreen (NVS) G Protein-Coupled Receptor Assay for hybird cells Adrenergic, Alpha 2B Receptor (Adra2B) (AID 2283306). Summed up:
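Radioligand filter-binding assay on membrane proteins from neuroglioma/blastoma hybrid cells (rodent), 1 h after dosing; scintillation counting, loss of signal vs DMSO. Primary screen in duplicate at 25 uM, actives then run in concentration series.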
Take `CCOC(=O)[C@]1(c2ccccc2)Oc2ccccc2[C@@H]1N`: the AC50 was 1.76 µM (active).

Regarding `CCC[CH2][Sn]([Cl])([CH2]CCC)[CH2]CCC`, the compound was called inactive.

Regarding `O=C(Oc1ccc(Br)cc1)N1CCN2CCC1CC2`, the outcome was inactive.

As to `[Cl-].[Cl-].[Hg+2]`, the concentration at half-maximal activity (AC50) is 6.72 µM (active).

Take `CC(C)(C)C(O)(CCc1ccc(Cl)cc1)Cn1cncn1` (stereo unspecified): the outcome was inactive.

Regarding `CCCCCCCCn1sccc1=O`, the AC50 was 26 µM (active).

With `C[C@]12C=CC3=C4CCC(=O)C=C4CC[C@H]3[C@@H]1CC[C@@H]2O`, the concentration at half-maximal activity (AC50) is 20.7 µM (active).
